APEX1 inh: qHTS Assay for Inhibitors of the Human Apurinic/apyrimidinic Endonuclease 1 (APE1). DNA repair nuclease/redox regulator APEX1 (Homo sapiens), P27695. recombinant APE1, TAMRA/BHQ-2 abasic DNA cleavage fluorescence. Potency, µM (highest dose often 65.8 µM), hits mostly inhibitors. 0.35% of 350,000 active; further: nearly all actives have a fitted effect of over 55% in size
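APE1 at 0.75 nM preincubated 15 min at room temperature with compound. Reaction then started with 50 nM double-stranded THF-abasic substrate labelled with TAMRA/BHQ-2, and 525/598 nm fluorescence read kinetically. Activity taken as third-minus-first read difference, normalized to DMSO and NSC13755 controls.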
BLM inh: qHTS Assay for Inhibitors of Bloom's syndrome helicase (BLM); RecQ-like DNA helicase BLM (Homo sapiens), P54132; recombinant BLM DNA unwinding, fluorescence dequenching; Potency, µM (doses to about 56.1 µM), most hits filed as inhibitors; 0.2% of 350,000 active; AID 2528, 2010; further: nearly all actives have a fitted effect of over 35% in size
PKM2 act: qHTS Assay for Activators of Human Muscle isoform 2 Pyruvate Kinase; Pyruvate kinase PKM (Homo sapiens), P14618; purified PKM2, Kinase-Glo ATP luminescence, activation; response scale: 0% is enzyme alone, no compound; Potency, µM (series often up to 57.5 µM), hits mostly activators; 0.34% of 260,000 active; AID 1631, 2009; further: nearly all actives have a fitted effect of over 55% in size
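Purified hPK-M2 (>95% pure) converted ADP (0.1 mM final) to ATP with 0.5 mM PEP in 50 mM imidazole pH7.2, KCl, MgCl2, Tween 20, BSA; 1 h at room temperature. ATP detected by Kinase-Glo luminescence.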
KDM4E inh: qHTS Assay for Inhibitors of Human Jumonji Domain Containing 2E (JMJD2E); Lysine-specific demethylase 4E (Homo sapiens), B2RXH2; JMJD2E catalytic domain, FDH-coupled NADH fluorescence (FDH is formaldehyde dehydrogenase); Potency, µM (titrated, usually from 57.1 µM), most hits filed as inhibitors; 1.6% of 230,000 active; AID 2147, 2009; active means well fitted inhibition curve with a large enough effect, not every such curve was filed as active; inconclusive means small, poorly fitted or top-dose-only effect, or another doubt; inactive means no such curve, though single readings can be large or run the other way; further: nearly all actives have a fitted effect of over 50% in size
RECQ1 inh-1: qHTS Assay for Inhibitors of RecQ-Like Dna Helicase 1 (RECQ1); ATP-dependent DNA helicase Q1 (Homo sapiens), P46063; 0.54% of 240,000 active; Potency, µM (highest dose often 57.3 µM), most hits filed as inhibitors; RECQ1 DNA unwinding, red fluorescence kinetic read; further: nearly all actives have a fitted effect of over 30% in size
Target sequence (P46063 whole entry, looked up): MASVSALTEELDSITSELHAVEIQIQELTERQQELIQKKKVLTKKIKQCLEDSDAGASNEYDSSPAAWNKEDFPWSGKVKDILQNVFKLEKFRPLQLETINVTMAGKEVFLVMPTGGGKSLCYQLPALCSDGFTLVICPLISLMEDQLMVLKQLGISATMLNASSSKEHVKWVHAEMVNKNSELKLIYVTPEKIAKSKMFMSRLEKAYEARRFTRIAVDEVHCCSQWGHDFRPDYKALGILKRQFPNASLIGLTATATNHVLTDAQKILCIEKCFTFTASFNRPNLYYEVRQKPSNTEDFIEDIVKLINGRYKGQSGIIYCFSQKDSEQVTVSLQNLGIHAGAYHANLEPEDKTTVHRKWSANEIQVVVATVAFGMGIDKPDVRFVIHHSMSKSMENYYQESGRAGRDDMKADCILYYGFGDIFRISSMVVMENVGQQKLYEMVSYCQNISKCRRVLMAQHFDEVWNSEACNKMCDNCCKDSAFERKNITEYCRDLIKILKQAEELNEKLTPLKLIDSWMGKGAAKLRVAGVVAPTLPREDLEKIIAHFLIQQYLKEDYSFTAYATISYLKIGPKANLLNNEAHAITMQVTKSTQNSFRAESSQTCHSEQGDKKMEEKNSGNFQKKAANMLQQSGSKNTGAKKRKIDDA
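50 nM RECQ1T1 preincubated 15 min with compound in Tris pH 8.0 buffer with MgCl2, DTT, Tween-20 and 2.5 ug/ml poly(dI-dC); started with 200 nM TAMRA/BHQ-2 forked duplex and 2 mM ATP. Unwinding read as fluorescence (525/598 nm), two reads 2 h apart.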
RECQ1 conf: Confirmation qHTS Assay for Inhibitors of RecQ-Like Dna Helicase 1 (RECQ1). RECQ1 helicase DNA unwinding, fluorescence. AID 2708, 2010. 28% of 610 active. shares compounds with RECQ1 inh-1. Potency, µM (series often up to 229 µM), actives largely listed as inhibitors; further: nearly all actives have a fitted effect of over 45% in size
ADP FP counter: Counterscreen for RECQ1 Inhibitors: ADP Fluorescence Polarization Displacement Assay; shares compounds with RECQ1 inh-1; ADP fluorescence polarization displacement counterscreen; Potency, µM (titrated, usually from 228 µM), actives largely listed as inhibitors; 27% of 530 active; further: nearly all actives have a fitted effect of over 45% in size
RECQ1 inh-2: Confirmation qHTS Assay for Inhibitors of RecQ-Like Dna Helicase 1 (RECQ1) - Round 2 Cherry Picks; shares compounds with RECQ1 inh-1; recombinant RECQ1 DNA unwinding, red fluorescence; Potency, µM (titrated, usually from 119 µM), usual class: inhibitors; 15% of 1,100 active; further: nearly all actives have a fitted effect of over 50% in size
Large screens that a line does not name were inactive (follow-up assays come after a bar, where shown). This is one part of a sample in which hits are shown more often than they occur. Unless noted, the call rests on the fitted dose curve; in most records, active means well fitted curve in the direction sought with a large enough effect; inconclusive means small, poorly fitted or top-dose-only effect, or another doubt; inactive means no such curve, though single readings can be large; an effect the other way counts as inactive or inconclusive.

O=C(NCc1ccco1)[C@@H]1CSC2c3ccccc3C(=O)N21 (stereo partly drawn)	RECQ1 inh-1 inconclusive | RECQ1 inh-2 inconclusive
COc1ccccc1NC(=O)Cc1noc(CSc2cccc[n+]2[O-])n1	none
COc1ccc(NC(=O)NC(C)(C(F)(F)F)C(F)(F)F)cc1	none
CC(C)(C)n1ncc2c(=O)n(Cc3cccc(Oc4ccccc4)c3)cnc21	none (no result: BLM inh, PKM2 act, KDM4E inh, RECQ1 inh-1)
COC(=O)CCCC1=CC2=C(c3ccccc3)C(=O)C(C)(OC(=O)C3CCCC3)C(=O)C2=CN1Cc1ccccc1 (stereo not drawn)	none
CN1CC(O)C2=CC(=O)C(=O)C=C21 (stereo not drawn)	APEX1 inh 0.4µM, RECQ1 inh-1 2.8µM (no result: BLM inh, PKM2 act, KDM4E inh) | RECQ1 conf active | ADP FP counter 10µM
O=S1(=O)C2CC3C=CC2(CN1Cc1ccccc1)O3 (stereo not drawn)	APEX1 inh inconclusive (no result: PKM2 act, KDM4E inh)
O=C(CSc1nc(-c2ccccc2)[nH]c1-c1ccccc1)Nc1ccc2c(c1)OCO2	none (no result: APEX1 inh, PKM2 act, KDM4E inh, RECQ1 inh-1)
COc1ccc(CNC(=O)C2CCN(S(=O)(=O)c3c(C)noc3/C=C/c3ccccc3F)CC2)cc1	none (no result: APEX1 inh, PKM2 act, KDM4E inh, RECQ1 inh-1)
COC(=O)C1=C[C@@H](C(=O)OC)C2C3=C(C(=O)[C@]2(C)NC(=O)c2ccccc2)[C@H](C)[C@@H]2C(=O)N(C)C(=O)[C@@H]2[C@@H]3C1 (stereo partly drawn)	none (no result: PKM2 act, KDM4E inh)
COC(=O)[C@@H]1CC2=CC(=O)CC[C@]2(C)[C@@]23O[C@@H]2C[C@@]2(C)[C@H](CC[C@@]24CCC(=O)O4)[C@@H]13	none (no result: PKM2 act, KDM4E inh)
O=C(C1=NN[C@@H]2C(=O)N(c3cccc(C(F)(F)F)c3)C(=O)[C@H]12)C(c1ccccc1)c1ccccc1	RECQ1 inh-1 28µM | RECQ1 inh-2 inactive
O=C(COC(=O)CCC(NC(=O)OCc1ccccc1)C(=O)OCC(=O)Nc1ccccc1)Nc1ccccc1 (stereo not drawn)	RECQ1 inh-1 inconclusive | RECQ1 inh-2 inactive
CC(C)c1ccc(Nc2nc(Nc3ccc(Cl)cc3)nc(N3CCOCC3)n2)cc1	none (no result: APEX1 inh, BLM inh, PKM2 act, KDM4E inh, RECQ1 inh-1) | RECQ1 conf inactive
CC(C)OC(=O)CC(=O)c1sc2nc3c(cc2c1N)CN(C)CC3	KDM4E inh inconclusive, RECQ1 inh-1 13µM | RECQ1 inh-2 inactive
CC1=Nc2cc(C(=O)NC3CCCC3)ccc2Sc2ccc(Br)cc21	none (no result: APEX1 inh, PKM2 act, KDM4E inh, RECQ1 inh-1)
N[C@@H](Cc1cc(CP(=O)(O)O)cc(-c2ccccc2Cl)c1)C(=O)O	APEX1 inh inconclusive (no result: PKM2 act)
Cc1c(C(=O)N2CCOCC2)sc2ncnc(N3CCc4ccccc4C3)c12	none
Cc1noc(C)c1-c1cc(NC2CCNCC2)ncn1	none (no result: PKM2 act, KDM4E inh)
C(=C\c1ccco1)/c1ccc2ccccc2n1	APEX1 inh inconclusive, BLM inh inconclusive, KDM4E inh inconclusive, RECQ1 inh-1 8.9µM | RECQ1 conf inconclusive | ADP FP counter 45µM | RECQ1 inh-2 inactive
Cc1ccc(S(=O)(=O)N2CCc3ccccc3C2CN2C(=O)c3ccccc3C2=O)cc1 (stereo not drawn)	RECQ1 inh-1 32µM | RECQ1 inh-2 inactive
CCc1nnc(NS(=O)(=O)c2ccc(NC(=S)NC(=O)/C=C/c3ccc(C(C)C)cc3)cc2)s1	RECQ1 inh-1 inconclusive | RECQ1 inh-2 inconclusive
CCn1c(SCC(=O)c2cc(C)n(CC3CCCO3)c2C)nc2ccccc21 (stereo not drawn)	RECQ1 inh-1 40µM | RECQ1 inh-2 inactive
O=C(CCc1ccc(O)cc1)c1c(O)cc(O)cc1O[C@H]1OC(CO)C(O)C(O)C1O (stereo partly drawn)	KDM4E inh inconclusive (no result: PKM2 act)
CC(NC(=O)Nc1ccc(O)cc1)(C(F)(F)F)C(F)(F)F	KDM4E inh inconclusive, RECQ1 inh-1 inconclusive | RECQ1 inh-2 inactive
CC(C)(C)n1ncc2c(=O)n(Cc3ccc(-c4ccccc4C#N)cc3)cnc21	none (no result: BLM inh, PKM2 act, KDM4E inh, RECQ1 inh-1)
COc1ccccc1NC(=O)Cc1noc(CSc2cc(C)c3ccccc3n2)n1	KDM4E inh inconclusive, RECQ1 inh-1 inconclusive | RECQ1 inh-2 inactive
COC(=O)c1cc2ccsc2n1Cc1nc(-c2ccc(OC)cc2)oc1C	KDM4E inh inconclusive, RECQ1 inh-1 32µM | RECQ1 inh-2 inactive
O=C[C@H](O)[C@@H](O)[C@H](O)[C@H](O)CO	none (no result: BLM inh, PKM2 act, KDM4E inh, RECQ1 inh-1)
O=C1CC(c2ccc3c(c2)OCO3)c2cc(O)ccc2O1 (stereo not drawn)	APEX1 inh inconclusive (no result: PKM2 act, KDM4E inh)
CCc1ccc(CNC(=O)CCc2c(C)nn(-c3ccc(N4CCCC4)nn3)c2C)cc1	none (no result: APEX1 inh, PKM2 act, KDM4E inh, RECQ1 inh-1)
Cc1cc(=O)c2c(O)c3c(O)cc(O)c4c5c(O)cc(O)c6c(O)c7c(=O)cc(C)c8c1c2c(c34)c(c65)c78	APEX1 inh 3.2µM, BLM inh 20µM, RECQ1 inh-1 0.56µM (no result: PKM2 act, KDM4E inh) | RECQ1 conf inconclusive | ADP FP counter 0.14µM
COc1ccc(NC(=O)c2ccc(CNS(=O)(=O)c3cccc(OC)c3)cc2)cc1	RECQ1 inh-1 35µM | RECQ1 inh-2 inactive
CCCC1=C/C(=C/c2ccc(-c3ccccc3OC)o2)C(=O)O1	PKM2 act inconclusive, KDM4E inh inconclusive, RECQ1 inh-1 22µM | RECQ1 conf inconclusive
C=CCn1c(COc2ccc(Cl)cc2)nnc1SCC(=O)N/N=C/c1cccc(O)c1	none
COc1cccc(CN2CCN(C(=O)c3ccc(-c4ccccc4)cc3)CC2)c1	KDM4E inh inconclusive, RECQ1 inh-1 25µM | RECQ1 inh-2 inactive
CCC(=O)N(C)/C=C1\Sc2ccccc2C1=O	KDM4E inh inconclusive
CC12C(=O)N(c3cccc4cccnc34)C(=O)C1C1C=CC2C1 (stereo not drawn)	none
O=C(O)CC/C(=N/NC(=O)c1cn(-c2ccccc2)nc1-c1ccccc1)C(=O)O	none | RECQ1 conf inactive | ADP FP counter inactive
O=C1NN(c2cccc(Br)c2)C(=O)/C1=C/c1ccc(-c2cc([N+](=O)[O-])ccc2O)o1	RECQ1 inh-1 20µM | RECQ1 conf 63µM
COc1ccc(C(=O)Nc2ccc(S(=O)(=O)N3CCCC3)cc2)cc1	none
N#Cc1nc(-c2cccc3ccccc23)oc1NCC#CCOC(=O)c1cccs1	none (no result: BLM inh, PKM2 act, KDM4E inh, RECQ1 inh-1)
CC(C)CN(C[C@@H](O)[C@H](Cc1ccccc1)NC(=O)O[C@H]1CO[C@H]2OCC[C@H]21)S(=O)(=O)c1ccc(N)cc1	none (no result: APEX1 inh, PKM2 act, KDM4E inh, RECQ1 inh-1)
